One assay addresses ETS1. Kind of assay: pooled miR-30 sensor sort-seq; sequence = guide strand. The settings on record: shRNA.
Sequence TATGCTTTCAAAAGAGTCCTGG showed a sensor-assay potency score (higher = more potent) of 0.343.

Take AAGACTGACAGGATTTATCAGT: the sensor-assay potency score (higher = more potent) is -0.516.

As to TTTTCCGTCTTGATGATGGTGA, the sensor-assay potency score (higher = more potent) is -0.268.

As for TAGAGTGATAGGTAAATAGTTC, the sensor-assay potency score (higher = more potent) is -0.916.

With TTTTGTCGTAATAGTAGCGTAG, the sensor-assay potency score (higher = more potent) was -0.397.

For the sequence TTTATCAGTGAGTAATTCCAGA, the sensor-assay potency score (higher = more potent) was -0.449.

A further assay has as its target EYA3. The assay is described as above. The settings on record: shRNA.
Consider TTGACTTATAGTTTGCTCTCCT, for which the sensor-assay potency score (higher = more potent) is 0.627.

Take TTTACTTGGTGTAGTCTGGGAC: the sensor-assay potency score (higher = more potent) was -0.478.

Consider TTTAATGCAGTTCCTAACCAGG, for which the sensor-assay potency score (higher = more potent) is -1.16.

Consider TATAATCATTGGATGAGCGAGG, for which the sensor-assay potency score (higher = more potent) was -0.793.

On to TTGCTAGTCATGTTTTTCCTGG, for which the sensor-assay potency score (higher = more potent) was -0.514.

Consider TTTCTTCCATTGTTAAACCTGA, for which the sensor-assay potency score (higher = more potent) is -0.4.

For the sequence TAGTGTCTGGTATTGAGTCTGT, the sensor-assay potency score (higher = more potent) was -0.308.

Regarding TCTGGTATTGAGTCTGTCCAGG, the sensor-assay potency score (higher = more potent) was -0.468.

Take TAATCCTGGTTTGAGATGCTGG: the sensor-assay potency score (higher = more potent) was -0.375.

As to TTTTCCTGGACTGATCATCAGT, the sensor-assay potency score (higher = more potent) is -0.683.

In turn, TTTGGTAGCACTATAGATGTTC showed a sensor-assay potency score (higher = more potent) of 0.549.

Take TTCTAATTCACTGTCTTGGGAA: the sensor-assay potency score (higher = more potent) is -0.169.

Take TAGATTTCTCTCACTTTCCGGT: the sensor-assay potency score (higher = more potent) was 0.197.

Turning to TTGCTCTCCTGATTCCTGCATC, the sensor-assay potency score (higher = more potent) was -0.293.

Consider TAGTTTGCTCTCCTGATTCCTG, for which the sensor-assay potency score (higher = more potent) was -0.14.

For the sequence TTGTGAGGTATAATCATTGGAT, the sensor-assay potency score (higher = more potent) is -0.583.

For the sequence TTGAGTCTGCTGTAGTGTCTGG, the sensor-assay potency score (higher = more potent) is -0.331.

Consider TTAGTCTGACCTGTGACTCCAA, for which the sensor-assay potency score (higher = more potent) is -0.459.

ATCACTGTTAGTCTGACCTGTG came in with a sensor-assay potency score (higher = more potent) of 0.133.

For the sequence TTCTGCTCTTAATCTCTGCAGT, the sensor-assay potency score (higher = more potent) was -0.462.

Turning to TAGTCTGACCTGTGACTCCAAA, the sensor-assay potency score (higher = more potent) is -0.964.

In the case of TAGTCCATATAGGAGAACCTTG, the sensor-assay potency score (higher = more potent) was -1.31.

The sequence TTAATCTCTGCAGTGCTTCCTT displayed a sensor-assay potency score (higher = more potent) of 0.585.

The next assay addresses F2R. The assay is described as above. To be noted: shRNA.
ATAGACACATAACAGACCGTGG: the sensor-assay potency score (higher = more potent) was -0.63.

Consider TTGGCTTATGTGTACAGTGTGT, for which the sensor-assay potency score (higher = more potent) is -0.314.

On to TTATTGATGGAGACTAATCTGT, for which the sensor-assay potency score (higher = more potent) was -0.475.

Consider TACACATACATCACACTCTATG, for which the sensor-assay potency score (higher = more potent) is -1.1.

Turning to TAACACCGTCATCTCGTCCTGT, the sensor-assay potency score (higher = more potent) was -0.174.

For ACAAACAGCACATCTGCCGTGG, the sensor-assay potency score (higher = more potent) is -0.289.

With TAGGATATCACATTCTGCTTTG, the sensor-assay potency score (higher = more potent) is -0.448.

As for TTCAGGGCTAAACTCTACCAAC, the sensor-assay potency score (higher = more potent) is -1.3.

In the case of TTTCTGGCCAATCTGTGTCTGA, the sensor-assay potency score (higher = more potent) was -0.414.

For the sequence TTTCAGGATGAACACAACGATG, the sensor-assay potency score (higher = more potent) was -1.75.

TTAATAACTTAAACCTTGCCGT: the sensor-assay potency score (higher = more potent) amounted to 0.203.
Note: reference of the scale not given here.
